Screening data deposited in PubChem by The Scripps Research Institute Molecular Screening Center.
Most compounds without a hit are left out; they make up all but 4.1% or so of the library.
ssDAF-12 act: activates DAF-12 receptor from parasite S. stercoralis; HEK293 ssDAF-12/GRIP1 lit1-tk-luc reporter, luminescence; % of 3 µM dafachronic acid response; 1% of 370,000 active; activation, % at 6.8 µM;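 active = activation above the mean over all tested compounds plus 3 SD, cut at about 0.9% in these data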
hcDAF-12 act: activates DAF-12 receptor from parasite H. contortus; HEK293 hcDAF-12 lit1-tk-luc reporter, luminescence; 0% DMSO, 100% Δ7-dafachronic acid; activation, % at 6.8 µM; 1.4% of 370,000 active;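 active = activation above the mean of all tested compounds plus 3 SD, cut at about 5.5% in these data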
DAX1 inh-1: inhibitors of DAX1 repression of SF-1 activated StAR promoter. HEK293T StAR-luciferase reporter, SF-1/DAX-1 repression relief. inhibition, % at 6.8 µM. 1.1% of 370,000 active. AID 652010;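 active = inhibition above the mean over all tested compounds plus 3 SD, cut at about 3.6% in these data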;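 also: higher inhibition means more luminescence from relief of DAX-1 repression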
DAX1 inh-2: inhibits human nuclear receptor DAX1; inhibition, % at 6.75 µM; 0.99% of 340,000 active; HEK293 Gal4-DAX1 luciferase reporter, luminescence; P51843;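 active = inhibition above the mean over all tested compounds plus 3 SD, cut at about 4.2% in these data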;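 also: inhibition shows as a rise in luminescence from relieved DAX1 repression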
Target sequence (P51843 207-470 limits assumed): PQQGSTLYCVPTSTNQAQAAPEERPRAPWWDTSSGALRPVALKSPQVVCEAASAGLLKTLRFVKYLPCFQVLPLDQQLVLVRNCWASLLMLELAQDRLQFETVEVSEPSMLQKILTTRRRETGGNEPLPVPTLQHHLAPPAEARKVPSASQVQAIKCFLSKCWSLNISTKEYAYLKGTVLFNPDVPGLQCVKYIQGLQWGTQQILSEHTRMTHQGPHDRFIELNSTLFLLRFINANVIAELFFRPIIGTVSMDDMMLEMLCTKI
hgDAF-12 ag: hgDAF-12 agonism, primary luciferase screen; HEK293 GAL4-hgDAF12 UAS-luciferase reporter, agonist luminescence; normalized to butyrate control; 1.8% of 370,000 active; AID 687014; activation, % at 6.8 µM;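 active = activation above a cutoff set at the mean of all screened compounds plus 3 SD, cut at about 10% in these data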
DAX1 inh confirm: confirmation of human DAX1 (NR0B1) inhibitors; shares compounds with DAX1 inh-1; AID 652134; 87% of 2,400 active; HEK293T StAR-promoter luciferase reporter, SF-1/DAX-1 repression; inhibition, % at 6.8 µM;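 active = inhibition above the average of every tested compound plus 3 SD, cut at about 3.8% in these data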;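 also: active compounds raise luminescence by relieving repression of the StAR reporter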
SF1 AF2mut Luc: counter-screen for DAX1 inhibitors: nonselective inhibitors with SF-1 AF2 mutant; HEK293 StAR-luciferase, luminescence; 78% of 2,400 active; shares compounds with DAX1 inh-1; inhibition, % at 6.8 µM;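 active = inhibition above the mean of all tested compounds plus 3 SD, cut at about 3% in these data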
Each line names hits and unclear results; the compound was inactive in the other large screens (follow-up assays come after a bar, where shown).

CCOC(=O)CC[C@@H]1CC[C@]2(CCCN(Cc3ccncc3)C2)O1	none (no result: DAX1 inh-2)
CN1CCN(C(=O)COc2ccc3ccccc3c2)CC1	none
COCCOC(=O)C1=C(N)Oc2c(c(=O)oc3ccccc23)C1c1ccncc1 (centres undefined)	none
COc1ccc(C(=O)C2CCCN(CC3CCCCC3)C2)cc1OC (centres undefined)	DAX1 inh-1 3.9 (no result: DAX1 inh-2)
C[C@]12CCC3C(CC[C@H]4C[C@@H](O)CC[C@]34C)C1C[C@H](Br)[C@@H]2O (some centres undefined)	none (no result: DAX1 inh-2)
Cc1ccc(N2C(=O)NC(=O)/C(=C\c3cn(CC(=O)O)c4ccccc34)C2=O)cc1	ssDAF-12 act 1.4
COc1ccccc1N1CCN(Cc2ccc(F)cc2)CC1	none
NS(=O)(=O)c1ccc(N=Nc2c(O)[nH]c(=S)[nH]c2=O)cc1	none
CC/C(=N\Nc1ccccc1)c1c(O)[nH]c(=O)[nH]c1=O	none
O=c1[nH]c(=S)[nH]c(O)c1N=Nc1ccc(OC(F)F)cc1	DAX1 inh-2 4.4
O=c1c2ccccc2nc(-c2ccccc2Cl)n1-c1ccc(O)cc1	none
CC[N+](C)(CC)CCCCOc1ccc2c(c1)C(=O)c1cc(OCCCC[N+](C)(CC)CC)ccc1-2	DAX1 inh-2 5.5
N#CCC[C@@H]1CC[C@]2(CCCN(Cc3ccncc3)C2)O1	none (no result: DAX1 inh-2)
COc1ccc2[nH]c3c(c2c1)CCNC3C (centres undefined)	hcDAF-12 act 5.7
CC(C)NS(=O)(=O)c1ccc(OCC(=O)N2CCN(C)CC2)cc1	DAX1 inh-2 4.4
Cc1c(C(c2ccc(O)cc2)c2c(O)c3ccccc3oc2=O)c(=O)n(-c2ccccc2)n1C (centres undefined)	none
Cc1ccc2[nH]c(C)c(CCNCc3cccnc3)c2c1	ssDAF-12 act 1.0
CC(C)C[C@H]1COc2cccc(N3CCN(C)CC3)c2S(=O)(=O)N1	DAX1 inh-1 4.2 (no result: DAX1 inh-2)
COc1ccc(NC(=O)[C@@H](NC(=O)N2C[C@H]3C[C@@H](C2)c2cccc(=O)n2C3)C(C)C)cc1	none
O=C(O)Cn1cc(/C=C2\C(=O)NC(=O)N(c3ccc(Br)cc3)C2=O)c2ccccc21	ssDAF-12 act 1.2, hcDAF-12 act 5.6
Cc1ccccc1-n1c(O)c(/C=N/NC(=O)c2ccncc2)c(=O)[nH]c1=O	DAX1 inh-2 4.4
O=C(Nc1ccccc1)c1c(O)c2c(n(Cc3ccco3)c1=O)CCCC2	DAX1 inh-2 4.3
Cc1cc(C)c(-n2c(O)c(/C=N/NC(=O)c3ccncc3)c(=O)[nH]c2=O)c(C)c1	none (no result: DAX1 inh-2)
CCCCOC(=O)C1=C(N)OC2=C(C(=O)CCC2)[C@]12C(=O)Nc1ccccc12	none
COCCOC(=O)C1=C(C)OC(N)=C(C(=O)OC)C12C(=O)Nc1ccccc12 (centres undefined)	none
CCN(CC)C(=O)COc1cc(C)cc2oc(=O)c3c(c12)CCCC3	none
CNC(=O)O/N=C(\C)Cc1nnn(-c2cc(C)on2)n1	DAX1 inh-2 5.1
COC(=O)C1=C(N)Oc2cc(C)oc(=O)c2C12C(=O)Nc1ccccc12 (centres undefined)	ssDAF-12 act 1.0
O=C(c1cc(F)ccc1F)C1CCCN(Cc2ccc3nonc3c2)C1 (centres undefined)	none
CC(C)(C)n1nnnc1C1CN=C(c2ccccc2)c2cc(Cl)ccc2N1 (centres undefined)	none (no result: DAX1 inh-2)
CC(C)(C)n1nnnc1C1CN=C(c2ccccc2)c2ccccc2N1 (centres undefined)	hgDAF-12 ag 10.8 (no result: DAX1 inh-2)
CN1CCN(C(=O)COc2ccc(-c3nc4ccccc4s3)cc2)CC1	DAX1 inh-1 3.9, hgDAF-12 ag 11.4
Cc1ccc(C2NC(=S)NC(c3ccc(C)cc3)C23C(=O)NC(=O)NC3=O)cc1 (centres undefined)	DAX1 inh-2 4.3
COc1ccc(N=Nc2c(O)[nH]c(=S)[nH]c2=O)cc1	DAX1 inh-1 3.9
COc1ccc2c3c([nH]c2c1)C(C)NCC3 (centres undefined)	none
COc1ccc2c(C)c(CCC(=O)N3C[C@H]4C[C@@H](C3)c3cccc(=O)n3C4)c(=O)oc2c1	DAX1 inh-2 5.7
COc1ccc(OC)c(C(c2c(O)c3ccccc3oc2=O)c2c(C)n(C)n(-c3ccccc3)c2=O)c1 (centres undefined)	DAX1 inh-2 6.6
CC(=O)Nc1ccc(S(=O)(=O)N2Cc3cnnn3-c3ccccc3C2C#N)cc1 (centres undefined)	DAX1 inh-1 3.7
O=C(N/N=C/c1c(O)n(C2CCCCC2)c(=S)[nH]c1=O)c1ccccc1O	none
O=C(Nc1nccs1)c1c(O)c2c(n(Cc3ccco3)c1=O)CCCC2	ssDAF-12 act 1.3
CCN(CC)C(=O)c1ccc(NC(=O)Nc2ccccc2F)cc1	DAX1 inh-1 6.5, hgDAF-12 ag 11.1 | DAX1 inh confirm 8.9 | SF1 AF2mut Luc 4.2
CC/C(=N\Nc1cccc2ccccc12)c1c(O)[nH]c(=O)[nH]c1=O	ssDAF-12 act 1.3
ClCCN(CCCl)c1ccc(-n2cnc3c(Cl)ncnc32)cc1	none
COc1ccc2[nH]c(C)c(CCNCc3cc(OC)c(OC)c(OC)c3)c2c1	none
O=C(Cc1c[nH]c2ccccc12)NNCc1ccc(N(CCCl)CCCl)cc1	ssDAF-12 act 48.6
CC(=O)C1=C(C)OC(N)=C(C(=O)OC(C)C)C12C(=O)Nc1ccccc12 (centres undefined)	hcDAF-12 act 6.2
CCOC(=O)C1=C(C(=O)OCC)C2(c3ccccc3)c3ccccc3C1(C)N2C (centres undefined)	none (no result: DAX1 inh-2)
COc1ccc(CCNCc2ccccc2F)cc1	none
Cc1ccc(-c2nn(Cc3ccccc3)cc2C(=O)O)cc1	DAX1 inh-2 5.3
CCN(CC)C(=O)c1ccc(NC(=O)CCCSc2ccccc2)cc1	none
O=C1Nc2cc(C(=O)N3CCC4(CC3)OCCO4)ccc2S/C1=C\c1ccccc1	none
C[C@@H]1CN(C2CCC(C#N)(c3ccc(F)cc3)CC2)CC[C@]1(C(=O)O)c1ccccc1 (some centres undefined)	none
CC(C)(C)NC(=O)CN1C(=O)[C@@H](Cc2c[nH]c3ccccc23)N=C(c2ccccc2)c2ccccc21	none (no result: DAX1 inh-2)
COc1cccc(OCc2cc(C(=O)N3C[C@H]4C[C@@H](C3)c3cccc(=O)n3C4)no2)c1	ssDAF-12 act 1.5, hcDAF-12 act 5.6, hgDAF-12 ag 12.9
COc1ccc(CN2CCN(c3ccccc3F)CC2)cc1O	DAX1 inh-2 4.5
NC(=S)N/N=C/c1coc2ccccc2c1=O	ssDAF-12 act 1.2
